Compound activity deposited in PubChem by ICCB-Longwood Screening Facility, Harvard Medical School.
Only a selection was taken, and hits are over-represented in it overall.
S aureus helic = inhibitors of S. aureus replicative helicase, primary screen, biochemical, fluorescence unwinding readout | purified S. aureus helicase, fluorescence unwinding assay | inhibition, % (no concentration beside the values) | actives 0.05% (n = 120,000) | AID 485395, 2010; in the data active means inhibition above about 25%, passing the limit was not always enough;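 further: 0% = mean of negative control wells and 100% = mean of positive control wells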
Sa growth inh = S. aureus growth inhibition at 42 and 30 °C, primary screen, LtaS inhibitor project, RN4220, two temperatures; OD600, 20 h, 42 °C; stronger effect = lower value; relative growth, % (test concentration not listed); actives 0.53% (n = 170,000); AID 720641, 2013;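 active means relative growth at most 50% at the other temperature and 20+ points below 30 °C, or under 10% at both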
Numbers without * were called inactive; x = no result given; ! = not confirmed by another sample.

SMILES | S aureus helic | Sa growth inh
CC(C)(C)C(=O)N(CCc1ccccc1)Cc1nc2ccccc2c(=O)[nH]1 | 3 | 107
O=C(Nc1ncnc2sccc12)c1cccs1 | 4 | 60
CC(C)(C)c1ccc(C(=O)NC2CCNCC2)cc1 | 6 | 73
COCOC(=O)C1(c2ccc(Cl)cc2)CCCC1 | -14 | 88
CNC(=O)CSc1nnc(C(F)(F)F)n1N | -13 | 98
Cc1ncc(CO)c(/C=N/NC(N)=S)c1O | -8 | 85
CS(=O)(=O)c1ccc([C@@H](O)[C@@H](CO)NC(=O)C(Cl)Cl)cc1 | x | 14
O=C(Nc1nncs1)c1ccc(F)cc1 | 11 | 104
Cc1nc2nc(SCC(=O)NCC3COc4ccccc4O3)nn2c(C)c1Cc1ccccc1 (stereo not given) | 0 | 101
Cc1[nH]nc(-c2ccc(O)cc2O)c1Oc1ccc(C(C)C)cc1 | -15 | 29*
COc1cccc(-c2nnc(NC(=O)c3ccc(S(=O)(=O)N(Cc4ccccc4)C(C)C)cc3)o2)c1 | -3 | 0.4*
CCOc1ccc(-c2cc(C(=O)OC)c3ccccc3n2)cc1 | 6 | 85
CSc1nnc(-c2ccc(C(C)(C)C)cc2)n1Cc1ccco1 | x | 85
COc1ccccc1/C=C1/SC(=O)N(CN2CC(C)OC(C)C2)C1=O (stereo not given) | 11 | 100
N#C/C(=C\Nc1cccc(Cl)c1)S(=O)(=O)Cc1ccco1 | x | 85
O=C(Oc1c(Cl)cc(Cl)c2cccnc12)c1ccco1 | 32 | 1.7*
O=S(=O)(c1ccc2ccccc2c1)N1CCN(Cn2[nH]c(-c3cccs3)nc2=S)CC1 | 21 | 42
N#CC(C#N)=C(Nc1ccccc1Cl)SCc1cccc(F)c1 | 1 | 0.1*
CC1COc2c(N3CCN(C)CC3)c(F)cc3c(=O)c(C(=O)N4CCN(c5ncccn5)CC4)cn1c23 (stereo not given) | -7 | 71
CC[C@@H]1OC(=O)C[C@@H](O)[C@H](C)[C@@H](O[C@@H]2O[C@H](C)[C@@H](O)[C@H](N(C)C)[C@H]2O)[C@@H](CCN2C[C@H](C)C[C@H](C)C2)C[C@@H](C)C(=O)/C=C/C(C)=C\[C@@H]1CO[C@@H]1O[C@H](C)[C@@H](O)[C@@H](OC)[C@H]1OC | x | 0.5*
Cc1ccc2c(c1)sc(=NC(=O)C(C)C)n2C | -5 | x
NC(=S)NNc1ccc(F)cc1 | 18 | 70
COc1ccccc1COC(=O)C1CCC1 | -20 | 109
Cc1cc(C)c2cccnc2c1O | 21 | 3.0*
COC(=O)c1ccc2c(=O)n(CCC3=CCCCC3)c(SCc3cccnc3)nc2c1 | x | 81
SMILES | S aureus helic | Sa growth inh
CCCCC(=O)Nc1nnc(-c2ccc(Cl)s2)o1 | 5 | 8.8*
N/C(Cn1ccccc1=O)=N\O | -14 | 82
CC(=O)N(Cc1cccs1)C1(C(=O)NC2CCCC2)CCCCC1 | 13 | 85
CCOc1cccc(C(=O)Oc2cccc3ccc(C)nc23)c1 | 6 | 80
O=C(NC1CCCCC1)N1CC=C(c2ccccc2)CC1 | -17 | 100
Cc1nc2c(C(=O)NCCc3ccc(Cl)cc3)c[nH]n2c(=O)c1Cc1ccc(Cl)cc1 | x | 1.2*
Cc1cc(Br)ccc1NC(=O)c1ccccn1 | 6 | 106
CCn1c(O)c(N=NC(=O)Nc2ccc(Cl)c(Cl)c2)c2ccccc21 | 13 | -0.8*
O=C(CSc1ccccc1)Nc1nnc(-c2ccccc2)o1 | 14 | 86
c1csc(-c2nc3cnccn3c2NC2CCCCC2)c1 | 12 | 86
CCCCN1C(=O)c2ccc(C(=O)Oc3ccc(-c4nnco4)cc3)cc2C1=O | -10 | 87
O=S(=O)(Nc1ccc(O)c2ccccc12)c1ccccc1 | 2 | 5.0*
C[C@H]1COc2c(C3(N)CC3)c(F)cc3c(=O)c(C(=O)O)cn1c23 | x | -0.9*
N#C/C(=N\Nc1cc(C(=O)O)cc(C(=O)O)c1)C(=O)c1ccccc1 | -3 | 94
Cc1c(C(=O)NCCCN2CCOCC2)cc(-c2ccccc2)n1-c1ccccc1 | x | 101
Clc1nnc(-c2ccccc2)c(-c2ccccc2)n1 | x | -0.6*
COc1ccc(CN2CC(C(=O)N3CCn4c(nc5ccccc54)C3)CC2=O)cc1 (stereo not given) | -7 | 100
COc1ccc(OC)c(C2NC(C(=O)O)C3C(=O)N(c4cccc(C(=O)O)c4)C(=O)C23)c1 (stereo not given) | 2 | 96
Clc1ccc(OCCn2ccnc2)c(Br)c1 | 9 | 3.1*
Cc1ccc(C(=O)c2ccccc2C(=O)OCC(N)=O)cc1 | 7 | 121
CC1(C)CC(=O)C(CC(=O)N2CCCCCC2)=C(O)C1 | -11 | 86
CCCCN1COc2c(cc(Cl)c3cccnc23)C1 | 8 | 1.0*
Cc1ccc(OCCCn2ccnc2)cc1 | 10 | 102
C[n+]1cn(CC(=O)Nc2ccccc2)c2ccccc21 | 12 | 90
S=c1[nH]c(-c2ccccc2)cs1 | -7 | 16*
SMILES | S aureus helic | Sa growth inh
CCCOC(=O)C1=C(C)NC2=C(C(=O)C(C(=O)OC)C(C)C2)C1c1ccc(F)c(Br)c1 (stereo not given) | 3 | 102
COC(=O)c1ccc(CSc2nnc3c4ccccc4n(C)c3n2)cc1 | 4 | 87
O=C1CC(c2ccccc2)Nc2ccc3ccccc3c21 (stereo not given) | -4 | 115
Cc1cccc2nc(-c3ccco3)c(Nc3ccc4c(c3)OCO4)n12 | x | 111
CCc1ccccc1N1CC(c2nc3ccccc3n2CCc2ccccc2)CC1=O (stereo not given) | 9 | 85
CS(=O)(=O)c1nc(Oc2cccc(C(F)(F)F)c2)cc(Oc2cccc(C(F)(F)F)c2)n1 | 8 | 32*
Cn1nc(-c2ccc(F)cc2)nc2c(=O)n(C)c(=O)nc1-2 | -132 | 0.2*
Oc1c(C(c2cccs2)N2CCCCC2)ccc2cccnc12 (stereo not given) | 10 | 8.1*
C=CC[n+]1ccc(/C=C/c2ccccc2O)c2ccccc21 | 42* | 34
O=C(Cc1n[nH]c(=O)c2ccccc12)OCCCCN1C(=O)c2ccccc2C1=O | 2 | x
CC(NC(=O)CSc1ccccn1)c1ccc2c(c1)OCO2 (stereo not given) | 5 | 89
S=C(NC1CCCC1)N1CCN(C/C=C/c2ccccc2)CC1 | 2 | 134
Cc1n[nH]c(C)c1CCC(=O)O | 5 | 108
CS(=O)(=O)c1ccc([C@@H](O)[C@@H](CF)NC(=O)C(Cl)Cl)cc1 | x | -0.4*
CC[n+]1c(/C=C/N(C)c2ccccc2)sc2ccc(OC)cc21 | 0 | -0.6*
Cn1c(=O)c2cc(S(=O)(=O)NC(C(=O)NC3CCCCCC3)c3ccccc3)ccc2n(C)c1=O (stereo not given) | -9 | 97
Cc1ccc(Nc2nc(C(=O)N(C)Cc3ccccc3)cs2)cc1 | -7 | 131
Cc1ccc(-c2nc3cccc(C)n3c2Nc2ccc3c(c2)OCO3)o1 | x | 2.2*
O=C(CCc1ccccc1)N/N=C/c1ccco1 | -4 | 113
Cc1nc2c(C(=O)NCCc3ccc(Cl)cc3)c[nH]n2c(=O)c1Cc1ccccc1F | x | 1.1*
[N-]=[N+]=c1c(=O)ccc2c(=O)c3ccccc3c(=O)c1=2 | 13 | 6.1*
CC(NC(=O)C(c1ccccc1)N1Cc2ccccc2C1=O)c1ccc2c(c1)OCCO2 (stereo not given) | 4 | 88
Cc1ccc2c(c1)c1c(c(=O)n(-c3ccccc3)c(=O)n1CC(=O)N1CCCC1)n2C | x | 98
N#Cc1cc(C(=O)c2ccccc2O)cn2c(=O)c3ccccc3nc12 | -264 | 71
O=c1[nH]c(-c2ccccc2)cs1 | -15 | 90
